Tests used:
[1] = molecular target: Tumor necrosis factor receptor superfamily member 10B (Homo sapiens) (UniProt O14763); assay: viability loss of caspase-8 NB7 cells with TRAIL – with/without TRAIL, luminescence panel, confirmation (AID 651596); details: NB7 neuroblastoma + caspase-8, TRAIL sensitization, NB7 Caspase-8, with TRAIL, mean of runs, at 10 µM, stronger effect = higher value
[2] = as above; details: NB7 neuroblastoma + caspase-8, without TRAIL, NB7 Caspase-8, without TRAIL, mean of runs, at 10 µM

Sequence of Tumor necrosis factor receptor superfamily member 10B (Homo sapiens) (O14763 whole entry, looked up): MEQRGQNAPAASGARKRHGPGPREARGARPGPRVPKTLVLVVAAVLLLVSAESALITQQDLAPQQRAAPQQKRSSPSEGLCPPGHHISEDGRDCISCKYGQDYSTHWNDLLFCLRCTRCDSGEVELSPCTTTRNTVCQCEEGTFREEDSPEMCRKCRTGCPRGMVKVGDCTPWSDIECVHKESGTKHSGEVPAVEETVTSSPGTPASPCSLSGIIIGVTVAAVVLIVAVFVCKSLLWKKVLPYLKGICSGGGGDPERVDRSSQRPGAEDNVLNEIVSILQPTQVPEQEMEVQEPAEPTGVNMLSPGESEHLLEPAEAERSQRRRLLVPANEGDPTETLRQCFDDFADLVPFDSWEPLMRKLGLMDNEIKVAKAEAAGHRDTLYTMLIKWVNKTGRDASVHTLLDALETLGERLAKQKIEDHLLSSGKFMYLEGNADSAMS

Compound	activity [1]	activity [2]
O=C(Nc1nc2ccccc2[nH]1)c1ccc(F)cc1	90.8%	91%
Nc1nnnn1/N=C/C(Br)=C/c1ccccc1	68.6%	88.8%
COC(=O)c1ccc2nc(-c3cccc(N)c3)cn2c1	74.5%	67.8%
COc1ccc(OC)c(S(=O)(=O)Nc2ccc(-c3ccc4nncn4n3)cc2)c1	57.5%	59.3%
Clc1ncnc2c1oc1ccccc12	82.7%	60.4%
Cc1ccccc1-c1nc2sc3c(c2c(=O)n1N)CCCC3	44%	46%
NC(N)=Nc1ccc(C=C2C=Cc3ccccc32)cc1	96.6%	68.5%
Cc1nc(N)nc(N)c1-c1ccc([N+](=O)[O-])cc1	71.8%	81.2%
Oc1ccccc1-c1cc(-c2ccccc2)no1	46.3%	37.7%
CCOC(=O)c1sc(NC(=O)c2ccc(OC(C)=O)cc2)nc1C	61.3%	57.9%
O=c1[nH]c2ccccc2nc1/C=C/c1ccc(Cl)cc1	64.9%	74.2%
NC(CCc1ccccc1)c1csc(NC(=O)Nc2ccccc2Oc2ccccc2)n1 (stereo not drawn)	79%	93%
O=C(Nc1ccc(O)cc1)c1ccc(NC(=O)c2cccs2)cc1	85.2%	84.8%
CCc1nnc(NC(=O)CSc2nc3c(cc2C#N)CCCC3)s1	62.8%	72.3%
O=C(Nc1ccc(N2CCCCC2)cc1)c1ccccc1	69.6%	58.5%
O=C(/C=C/c1ccc(Cl)cc1Cl)N1CCc2ccccc21	47.9%	51.4%
Cc1ccc(C(=O)c2no[n+]([O-])c2C(=O)c2ccc(C)cc2)cc1	98%	92%
Cc1cnc(NC(=O)COc2ccccc2Cl)s1	83%	82.7%
CN(C)c1ccc(-c2nc3ccccc3n2C)cc1	92.3%	89.8%
COc1ccccc1C=NN=C(NN=Cc1ccccc1OC)NN=Cc1ccccc1OC	78%	65.6%
Nc1nc(-c2ccc(-c3ccccc3)cc2)cs1	51.2%	50.7%
CC(=O)Nc1cccc(-c2csc(Nc3ccc(C)cn3)n2)c1	49.5%	30.4%
Cc1ccnc(NC(=S)NC(=O)c2ccco2)c1	65.5%	57.7%
CNc1nc(N/N=C/c2cc([N+](=O)[O-])ccc2F)nc(Nc2ccccc2)n1	71.5%	86.5%
Cc1ccc(-n2[nH]c(C)c(C=Nc3ccc4[nH]c(=O)[nH]c4c3)c2=O)cc1C	51.4%	41.5%

Compound	activity [1]	activity [2]
O=C(Nc1cccc(Oc2ccc(C(=O)O)c(C(=O)O)c2)c1)c1ccc(-c2ccccc2)cc1	60.4%	56%
COc1cc(SC)ccc1C(=O)NNC(=O)c1cc(C)oc1C	71.4%	70.8%
Clc1ccc(-n2ncc3c(N4CCCCCC4)ncnc32)cc1	78%	74.8%
Cc1cc(N2CCOCC2)n2ncc(-c3ccccc3)c2n1	66.8%	52.8%
O=C(c1ccncc1)N(Cc1cc2ccccc2[nH]c1=O)C1CCCCC1	72.5%	78.4%
Cc1ccc(NC(=O)CSc2ccc(-c3ccc4c(c3)OCO4)nn2)cc1F	39%	44.9%
COc1ccc(-c2csc(NC(=O)C3CCN(c4ncnc5sc(C)c(C)c45)CC3)n2)cc1OC	84.3%	62.9%
CCc1c(C)[nH]c2c(C)cccc2c1=O	56.4%	64.3%
Cc1nn(Cc2ccc(Cl)cc2Cl)c(C)c1NC(=O)CCl	95.8%	97.8%
Cc1ccc(C(=O)Nc2ccc3c(c2)CCC3)cc1	78.7%	76.2%
COc1cccc2oc3ccc(C#Cc4ccccn4)cc3c(=O)c12	71.8%	87.5%
O=C(Nc1nc2ccccc2n1CCN1CCCCC1)C1CCCCC1	56.6%	54.1%
COc1cccc2sc(N(CCCN(C)C)C(=O)c3ccc(S(=O)(=O)N4CCc5ccccc5C4)cc3)nc12	56.8%	79%
Cc1cc(NC(=O)CSc2nnc(-c3ccc4c(c3)OCCO4)o2)no1	52.1%	58.8%
CC(=O)N1CCc2c(sc(NC(=O)c3ccc([N+](=O)[O-])o3)c2C(N)=O)C1	51.4%	90.9%
C[C@H](NC(=O)c1[nH]cnc1C(=O)Nc1ccc(CNC(=O)OC(C)(C)C)cc1)C(=O)OCc1ccccc1	63.1%	37.6%
CCc1ccc(/C=N/Nc2ncnc3nc[nH]c23)cc1	47.1%	41.7%
Nc1ccc(C(=O)NN2C(=O)[C@H](Cl)C2c2ccc(Cl)cc2)cc1 (stereo partly drawn)	99.3%	99.5%
O=C(CC1CCCC1)Nc1nc2ccccc2[nH]1	49.7%	62.4%
COc1cccc(/C=C2\CCc3ccccc3C2=O)c1	83.4%	78.5%
COc1ccc(C)c2sc(N(CCCN(C)C)C(=O)c3ccc(S(=O)(=O)N4CCc5ccccc5C4)cc3)nc12	95.1%	99.4%
COC(=O)c1cc(OCC(=O)Nc2ccc3c(c2)CCC3)cc(C(=O)OC)c1	-14.7%	-57.5%
C[C@H](CO)N1C[C@H](C)[C@@H](CN(C)C(=O)NC2CCCCC2)Oc2c(NS(=O)(=O)c3ccccc3)cccc2C1=O	-8.07%	1.05%
CCCc1cc(=O)[nH]c(SCC(=O)c2c(N)n(C3CC3)c(=O)[nH]c2=O)n1	80.3%	88.8%

Source: PubChem BioAssay
